39 molecules from PubChem BioAssay (Tox21) can be followed below.

Results filed as inconclusive are left out. Entries that show only a call come without a potency. Calls of active or inactive are those of the source. Unless noted, the call rests on the fitted dose curve.
Potency means the concentration at half of the fitted maximal effect.

Sequence of Progesterone receptor (Homo sapiens) (P06401 whole entry, looked up): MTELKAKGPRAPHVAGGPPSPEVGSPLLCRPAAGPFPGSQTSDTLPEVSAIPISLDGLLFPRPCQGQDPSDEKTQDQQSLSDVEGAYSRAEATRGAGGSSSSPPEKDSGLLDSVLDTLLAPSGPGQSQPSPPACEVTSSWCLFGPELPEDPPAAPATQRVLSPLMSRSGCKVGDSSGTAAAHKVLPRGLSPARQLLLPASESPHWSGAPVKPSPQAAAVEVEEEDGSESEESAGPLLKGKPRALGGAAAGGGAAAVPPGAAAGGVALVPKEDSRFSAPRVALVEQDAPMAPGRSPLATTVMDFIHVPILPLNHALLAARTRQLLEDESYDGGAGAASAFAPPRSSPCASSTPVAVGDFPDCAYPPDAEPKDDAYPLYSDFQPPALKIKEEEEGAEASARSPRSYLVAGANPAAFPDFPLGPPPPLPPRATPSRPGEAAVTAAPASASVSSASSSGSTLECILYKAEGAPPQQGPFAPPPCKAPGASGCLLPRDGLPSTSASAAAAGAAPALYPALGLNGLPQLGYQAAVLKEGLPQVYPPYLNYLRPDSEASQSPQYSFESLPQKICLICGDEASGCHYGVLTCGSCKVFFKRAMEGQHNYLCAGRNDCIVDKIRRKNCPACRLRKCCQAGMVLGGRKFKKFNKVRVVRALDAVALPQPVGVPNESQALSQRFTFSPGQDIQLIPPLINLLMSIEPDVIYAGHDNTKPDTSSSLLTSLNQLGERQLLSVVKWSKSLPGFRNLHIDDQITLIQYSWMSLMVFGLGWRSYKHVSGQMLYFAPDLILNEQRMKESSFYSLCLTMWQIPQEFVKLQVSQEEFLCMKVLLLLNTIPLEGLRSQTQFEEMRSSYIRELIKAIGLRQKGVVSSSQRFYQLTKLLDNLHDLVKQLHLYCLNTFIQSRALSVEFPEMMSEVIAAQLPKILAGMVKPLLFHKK

One test concerns the target Progesterone receptor (Homo sapiens) (UniProt P06401). Nature of the test: qHTS assay to identify small molecule agonists of the progesterone receptor (PR) signaling pathway (AID 1346784). Further: nearly all actives have a fitted effect of over 30% in size. The settings on record: PR-UAS-bla HEK293T, beta-lactamase FRET ratio, 16 h; series mostly up to 92.4 µM. The method in brief:
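Cells (PR-UAS-bla HEK 293T, GripTite) were plated in assay medium containing 2% charcoal-stripped FBS and incubated 6 hr. Test compounds in DMSO were added for 16 hr at 37C. FRET substrate was then loaded for 2 hr at room temperature before fluorescence reading.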
Background: qHTS replaces the single test concentration by a dilution series.
In the case of `CNC(=O)O/N=C(\C)C(C)S(C)(=O)=O` (stereo unspecified), the Potency result was “inactive”.
With `CCO/N=C(\CC)C1=C(O)CC(c2c(C)cc(C)cc2C)CC1=O` (stereo unspecified), the Potency result was “inactive”.
Turning to `CC(=O)[O-].CC(=O)[O-].[Co+2]`, the Potency result is “inactive”.
In the case of `CN(C)CCc1c[nH]c2ccccc12`, the Potency entry is “inactive”.
Consider `O.O.O.O=C([O-])[C@H]([O-])[C@@H]([O-])C(=O)[O-].O=C([O-])[C@H]([O-])[C@@H]([O-])C(=O)[O-].[K+].[K+].[Sb+3].[Sb+3]`, for which the Potency entry was “inactive”.
Take `Clc1ccc(C2(Cn3cncn3)OCCO2)c(Cl)c1`: the Potency result was “inactive”.
The same measure, in the same setting: in the case of `CCOP(=S)(OCC)Oc1cc(C)nc(N(CC)CC)n1` it was “inactive”; in that of `Nc1c(Cl)c(Cl)c(Cl)c(Cl)c1Cl`, 1.22 µM (active).
On to `Nc1ccccc1-c1ccccc1`, for which the Potency result was “inactive”.
For the molecule `CCOP(=S)(NC(C)C)Oc1ccccc1C(=O)OC(C)C` (stereo unspecified), the Potency result is “inactive”.
Take `Cc1c([N+](=O)[O-])c(C)c([N+](=O)[O-])c(C(C)(C)C)c1[N+](=O)[O-]`: the Potency result is “inactive”.
On to `ClC1=C(Cl)[C@]2(Cl)[C@@H]3[C@H]4C[C@H]([C@@H]5O[C@H]45)[C@@H]3[C@@]1(Cl)C2(Cl)Cl`, for which the Potency entry is “inactive”.
Regarding `CC(C)Br`, the Potency result is “inactive”.
For `C#CCC1=C(C)C(OC(=O)C2C(C=C(C)C)C2(C)C)CC1=O` (stereo unspecified), the Potency result was “inactive”.
The same measure, in the same setting: in the case of `CCCCC(CC)COC(=O)c1ccccc1C(=O)OCC(CC)CCCC` (stereo unspecified) it was 43.3 µM (active).
As for `N#Cc1ccc(N(CC(N)=O)CC(F)(F)F)cc1C(F)(F)F`, the Potency entry was “inactive”.
`CCN(CC)Cc1nccn1-c1ccc([N+](=O)[O-])cc1C(=O)c1ccccc1Cl`: the Potency entry was “inactive”.
The same measure, in the same setting: in the case of `CC(C)c1c(CN(C)C(C)Cc2ccccc2)n(C)n(-c2ccccc2)c1=O` (stereo unspecified) it was “inactive”; in that of `BrCC(Br)(Br)Br`, “inactive”; in that of `CSSC`, “inactive”.
Same read-out and setting: in the case of `O=C(NC(=O)c1ccccc1Cl)Nc1ccc(OC(F)(F)F)cc1` it was “inactive”.
Regarding `CC1(C)[C@H](/C=C2\CCSC2=O)[C@@H]1C(=O)OCc1coc(Cc2ccccc2)c1`, the Potency entry is “inactive”.

For a further test the target is unchanged. Nature of the test: qHTS assay to identify small molecule antagonists of the progesterone receptor (PR) signaling pathway (AID 1346795; active means well fitted inhibition curve with a large enough effect in the signal ratio in the repeat runs, not every such curve was filed as active; the % refers to the signal ratio). Conditions: PR-UAS-bla HEK293T, beta-lactamase FRET ratio, 16 h; series mostly up to 92.4 µM. The essentials: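 Antagonist mode: compounds tested against 1 nM (final) promegestone stimulation in HEK293T cells expressing PR-UAS-bla reporter, 16 hr at 37C, 5% CO2; beta-lactamase activity detected via B/G FRET substrate after 2 hr at room temperature.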
With `CCCCC(CC)COC(=O)OOC(C)(C)C` (stereo unspecified), the Potency result was “inactive”.
Same read-out and setting: in the case of `O=C1C2(Cl)C3(Cl)C4(Cl)C(Cl)(Cl)C5(Cl)C3(Cl)C1(Cl)C5(Cl)C24Cl` (stereo unspecified) it was 29.3 µM (active); in that of `O=c1[nH]c2cc(Cl)ccc2n1C1CCNCC1`, “inactive”.
`CCOP(=O)(OCC)Oc1nc(Cl)c(Cl)cc1Cl`: the Potency is 5.42 µM (active).
In the case of `Cc1cc(C2CC2)nc(Nc2ccccc2)n1`, the Potency is 30.6 µM (active).
The same measure, in the same setting: in the case of `O=c1[nH]c(Cl)c(Cl)cc1Cl` it was “inactive”; in that of `[C-]1=CC=CC1.[Cl][Zr+2][Cl].c1cc[cH-]c1`, “inactive”.
Turning to `CCC(OC(C)=O)C(CC(C)NC)(c1ccccc1)c1ccccc1` (stereo unspecified), the Potency is 54.9 µM (active).
With `CCC[CH2][Sn]([CH2]CCC)([CH2]CCC)[O][Sn]([CH2]CCC)([CH2]CCC)[CH2]CCC`, the Potency was 0.752 µM (active).
Still for that read-out and setting: in the case of `C1=CCC=C1` it was “inactive”; in that of `C=C(C)C(=O)[O][Sn]([CH2]CCC)([CH2]CCC)[CH2]CCC`, 1.09 µM (active).
Consider `CCC[CH2][Sn]([CH2]CCC)([CH2]CCC)[CH2]CCC`, for which the Potency was 24.3 µM (active).
In the case of `CN1CCc2cc3c(cc2C1O)OCO3` (stereo unspecified), the Potency result was “inactive”.
For the molecule `C[C@]12Cc3cn[nH]c3C[C@@H]1CC[C@@H]1[C@@H]2CC[C@@]2(C)[C@H]1CC[C@]2(C)O`, the Potency was 0.119 µM (active).
As for `N#CCCl`, the Potency entry was “inactive”.
`COP(=S)(OC)Oc1ccc([N+](=O)[O-])c(C)c1`: the Potency is 6.11 µM (active).
Regarding `[Cl-].[Cl-].[Cl-].[Yb+3]`, the Potency result was “inactive”.

System in a further test: not listed separately
Nature of the test: qHTS assay to identify small molecule antagonists of the progesterone receptor (PR) signaling pathway - cell viability counter screen (AID 1346798; active means well fitted cell-killing curve with a large enough effect in the repeat runs; further: nearly all actives have a fitted effect of over 50% in size). The settings on record: PR-UAS-bla HEK293T viability, CellTiter-Glo luminescence, 16 h; series mostly up to 92.4 µM. The essentials:
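Counter screen for cytotoxicity: viability of PR-UAS-bla HEK293T cells was measured with CellTiter-Glo luminescence following 16 hr compound exposure in the presence of R5020.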
Turning to `CCCCC(CC)COC(=O)OOC(C)(C)C` (stereo unspecified), the Potency entry was “inactive”.
Turning to `O=c1[nH]c2cc(Cl)ccc2n1C1CCNCC1`, the Potency entry was “inactive”.
As to `CCOP(=O)(OCC)Oc1nc(Cl)c(Cl)cc1Cl`, the Potency result was “inactive”.
Turning to `[C-]1=CC=CC1.[Cl][Zr+2][Cl].c1cc[cH-]c1`, the Potency result is “inactive”.
For `CCC(OC(C)=O)C(CC(C)NC)(c1ccccc1)c1ccccc1` (stereo unspecified), the Potency was 54.9 µM (active).
As to `CCC[CH2][Sn]([CH2]CCC)([CH2]CCC)[O][Sn]([CH2]CCC)([CH2]CCC)[CH2]CCC`, the Potency is 1.68 µM (active).
Take `C1=CCC=C1`: the Potency result was “inactive”.
As to `C=C(C)C(=O)[O][Sn]([CH2]CCC)([CH2]CCC)[CH2]CCC`, the Potency was 3.44 µM (active).
On the same count and under the same terms, in the case of `CCC[CH2][Sn]([CH2]CCC)([CH2]CCC)[CH2]CCC` it was 43.3 µM (active).
Turning to `CN1CCc2cc3c(cc2C1O)OCO3` (stereo unspecified), the Potency entry is “inactive”.
`N#Cc1ccc(N(CC(N)=O)CC(F)(F)F)cc1C(F)(F)F`: the Potency entry is “inactive”.
Regarding `C[C@]12Cc3cn[nH]c3C[C@@H]1CC[C@@H]1[C@@H]2CC[C@@]2(C)[C@H]1CC[C@]2(C)O`, the Potency was 18.8 µM (active).
Take `COP(=S)(OC)Oc1ccc([N+](=O)[O-])c(C)c1`: the Potency entry was “inactive”.
Regarding `[Cl-].[Cl-].[Cl-].[Yb+3]`, the Potency entry was “inactive”.

System in the next test: not listed separately
Nature of the test: qHTS assay to identify small molecule agonists of the progesterone receptor (PR) signaling pathway - cell viability counter screen (AID 1346799). Further: nearly all actives have a fitted effect of over 45% in size. Conditions: PR-UAS-bla HEK293T viability, CellTiter-Glo luminescence, 16 h; series mostly up to 92.4 µM. The essentials:
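Cells (PR-UAS-bla HEK293T) are plated at 3,000/well in 2% charcoal-stripped FBS medium, rested 6 hr, dosed and incubated 16 hr at 37C. CellTiter-Glo is then added and luminescence measured after 30 min at room temperature.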
Consider `CCC[CH2][Sn]([CH2]CCC)([CH2]CCC)[O][Sn]([CH2]CCC)([CH2]CCC)[CH2]CCC`, for which the Potency is 1.89 µM (active).
Same read-out and setting: in the case of `CCOP(=S)(OCC)Oc1cc(C)nc(N(CC)CC)n1` it was “inactive”; in that of `C1=CCC=C1`, “inactive”.
In the case of `CC(C)Br`, the Potency entry was “inactive”.
As to `C=C(C)C(=O)[O][Sn]([CH2]CCC)([CH2]CCC)[CH2]CCC`, the Potency was 2.17 µM (active).
Regarding `CN1CCc2cc3c(cc2C1O)OCO3` (stereo unspecified), the Potency result was “inactive”.
On the same count and under the same terms, in the case of `CCN(CC)Cc1nccn1-c1ccc([N+](=O)[O-])cc1C(=O)c1ccccc1Cl` it was “inactive”; in that of `C[C@]12Cc3cn[nH]c3C[C@@H]1CC[C@@H]1[C@@H]2CC[C@@]2(C)[C@H]1CC[C@]2(C)O`, 18.8 µM (active).
